Measured values published in the supplement of paper PMC10849652.
The full data set covers some 7,900 targets. This sample favours those with a hit. About 0.6% of all pairs of compound and target were hits. Unmarked numbers belong to inactive results.

Columns and labels:
Test in all cases: log2 fold change, soluble protein after heating vs DMSO (PISA); higher = thermal stabilisation; K562 cells, 10 uM, 30 min; active = over 0.2 and 3.5 SD of the protein, either way, in both replicates (recomputed)
bafetinib = compound: Cc1ccc(NC(=O)c2ccc(CN3CC[C@H](N(C)C)C3)c(C(F)(F)F)c2)cc1Nc1nccc(-c2cncnc2)n1 [bafetinib]
Procedure, shortened: (§1)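 For each measurement, 10 μM compound was applied for 30 min to K562 cells at 2×10^6 cells/mL. Aliquots were heated for 3 min across 48°C-58°C, pooled, and extracted in PBS with 0.5% NP-40 at 4°C; the supernatant after 21,000xg for 90 min was soluble protein. This was quantified by TMTpro 16plex LC-MS/MS with channel sums equalised, and thermal stability was reported relative to control samples from duplicates, on a log2 fold-change scale.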

[1] = compound: Cc1cccc(CC(=O)N2CCc3c2ccc(-c2cn(C)c4ncnc(N)c24)c3F)n1
Procedure, shortened: as §1

nilotinib = compound: Cc1cn(-c2cc(NC(=O)c3ccc(C)c(Nc4nccc(-c5cccnc5)n4)c3)cc(C(F)(F)F)c2)cn1 [nilotinib]
Procedure, shortened: as §1

[2] = compound: Cc1nc(Nc2n[nH]c3c2CN(C(=O)N[C@H](CN(C)C)c2ccccc2)C3(C)C)c2sccc2n1
Procedure, shortened: as §1

dasatinib = compound: Cc1nc(Nc2ncc(C(=O)Nc3c(C)cccc3Cl)s2)cc(N2CCN(CCO)CC2)n1 [dasatinib]
Procedure, shortened: as §1

[3] = compound: Cc1ncc(-c2ccnc(Nc3ccc(S(C)(=O)=O)cc3)n2)n1C(C)C
Procedure, shortened: as §1

[4] = compound: Cn1cc(-c2ccc3c(c2)CCN3C(=O)Cc2cccc(C(F)(F)F)c2)c2c(N)ncnc21
Procedure, shortened: as §1

[5] = compound: Cn1cc(-c2ccc3nnc(C(F)(F)c4ccc5ncccc5c4)n3n2)cn1
Procedure, shortened: as §1

tipifarnib = compound: Cn1cncc1[C@@](N)(c1ccc(Cl)cc1)c1ccc2c(c1)c(-c1cccc(Cl)c1)cc(=O)n2C [tipifarnib]
Procedure, shortened: as §1

mubritinib = compound: FC(F)(F)c1ccc(/C=C/c2nc(COc3ccc(CCCCn4ccnn4)cc3)co2)cc1 [mubritinib]
Procedure, shortened: as §1

Sequence of UniProt Q9UNH7 (Q9UNH7 whole entry, looked up): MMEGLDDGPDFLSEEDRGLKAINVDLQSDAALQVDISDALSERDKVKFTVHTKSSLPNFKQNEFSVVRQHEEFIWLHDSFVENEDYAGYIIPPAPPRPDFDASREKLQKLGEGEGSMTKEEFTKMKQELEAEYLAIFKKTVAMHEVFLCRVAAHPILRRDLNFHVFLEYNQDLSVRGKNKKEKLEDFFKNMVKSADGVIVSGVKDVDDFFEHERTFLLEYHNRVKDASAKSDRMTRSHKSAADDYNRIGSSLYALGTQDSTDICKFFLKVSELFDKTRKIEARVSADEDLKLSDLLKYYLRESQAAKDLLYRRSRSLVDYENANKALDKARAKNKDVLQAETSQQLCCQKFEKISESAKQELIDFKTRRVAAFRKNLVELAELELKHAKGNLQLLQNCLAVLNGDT
Sequence of UniProt Q9UH99 (Q9UH99 whole entry, looked up): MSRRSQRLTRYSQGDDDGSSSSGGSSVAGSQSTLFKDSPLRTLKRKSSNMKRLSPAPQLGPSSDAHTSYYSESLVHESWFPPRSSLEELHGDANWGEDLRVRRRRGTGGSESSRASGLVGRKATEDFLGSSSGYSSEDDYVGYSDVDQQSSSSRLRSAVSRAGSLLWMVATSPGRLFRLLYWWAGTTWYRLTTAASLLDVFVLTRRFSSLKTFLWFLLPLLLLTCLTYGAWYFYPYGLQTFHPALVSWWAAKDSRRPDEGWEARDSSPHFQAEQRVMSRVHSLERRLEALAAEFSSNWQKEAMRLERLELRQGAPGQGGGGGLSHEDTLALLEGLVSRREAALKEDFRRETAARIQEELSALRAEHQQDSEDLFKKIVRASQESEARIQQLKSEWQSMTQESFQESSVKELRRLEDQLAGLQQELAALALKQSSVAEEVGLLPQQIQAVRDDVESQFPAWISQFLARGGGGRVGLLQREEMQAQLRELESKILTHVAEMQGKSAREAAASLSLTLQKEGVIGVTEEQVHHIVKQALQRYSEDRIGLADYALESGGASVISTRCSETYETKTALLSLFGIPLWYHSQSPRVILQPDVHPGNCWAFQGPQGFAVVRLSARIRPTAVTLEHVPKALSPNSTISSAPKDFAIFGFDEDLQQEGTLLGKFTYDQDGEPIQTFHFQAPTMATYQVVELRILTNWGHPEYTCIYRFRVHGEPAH
Sequence of UniProt Q86VD7 (Q86VD7 whole entry, looked up): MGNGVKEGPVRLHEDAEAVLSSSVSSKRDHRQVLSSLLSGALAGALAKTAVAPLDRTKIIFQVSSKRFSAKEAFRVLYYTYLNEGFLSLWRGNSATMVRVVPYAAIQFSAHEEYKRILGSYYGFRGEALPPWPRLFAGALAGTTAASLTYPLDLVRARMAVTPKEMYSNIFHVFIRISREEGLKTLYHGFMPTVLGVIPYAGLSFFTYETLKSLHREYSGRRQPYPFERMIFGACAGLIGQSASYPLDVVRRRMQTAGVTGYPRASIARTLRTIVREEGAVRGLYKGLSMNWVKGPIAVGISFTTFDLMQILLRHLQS
Sequence of UniProt Q9UKI8 (Q9UKI8 whole entry, looked up): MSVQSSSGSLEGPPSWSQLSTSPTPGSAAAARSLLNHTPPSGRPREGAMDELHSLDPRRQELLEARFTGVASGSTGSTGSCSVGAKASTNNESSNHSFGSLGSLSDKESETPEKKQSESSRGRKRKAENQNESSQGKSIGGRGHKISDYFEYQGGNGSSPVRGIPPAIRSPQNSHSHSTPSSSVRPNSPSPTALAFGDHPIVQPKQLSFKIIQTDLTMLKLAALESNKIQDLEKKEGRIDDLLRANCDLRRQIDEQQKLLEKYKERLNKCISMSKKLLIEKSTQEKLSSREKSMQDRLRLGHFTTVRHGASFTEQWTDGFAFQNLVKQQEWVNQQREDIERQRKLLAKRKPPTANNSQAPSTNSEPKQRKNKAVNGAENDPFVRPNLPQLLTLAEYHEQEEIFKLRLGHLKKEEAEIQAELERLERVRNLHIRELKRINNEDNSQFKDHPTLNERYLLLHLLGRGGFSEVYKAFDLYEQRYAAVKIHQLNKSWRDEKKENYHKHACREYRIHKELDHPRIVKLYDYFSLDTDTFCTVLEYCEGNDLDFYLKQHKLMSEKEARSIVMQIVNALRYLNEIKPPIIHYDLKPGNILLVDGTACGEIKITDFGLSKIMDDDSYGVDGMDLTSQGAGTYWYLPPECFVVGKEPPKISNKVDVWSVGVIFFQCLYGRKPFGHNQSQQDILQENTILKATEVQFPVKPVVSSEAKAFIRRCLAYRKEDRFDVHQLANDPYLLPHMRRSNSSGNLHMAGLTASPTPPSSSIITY
Sequence of UniProt Q8IY18 (Q8IY18 whole entry, looked up): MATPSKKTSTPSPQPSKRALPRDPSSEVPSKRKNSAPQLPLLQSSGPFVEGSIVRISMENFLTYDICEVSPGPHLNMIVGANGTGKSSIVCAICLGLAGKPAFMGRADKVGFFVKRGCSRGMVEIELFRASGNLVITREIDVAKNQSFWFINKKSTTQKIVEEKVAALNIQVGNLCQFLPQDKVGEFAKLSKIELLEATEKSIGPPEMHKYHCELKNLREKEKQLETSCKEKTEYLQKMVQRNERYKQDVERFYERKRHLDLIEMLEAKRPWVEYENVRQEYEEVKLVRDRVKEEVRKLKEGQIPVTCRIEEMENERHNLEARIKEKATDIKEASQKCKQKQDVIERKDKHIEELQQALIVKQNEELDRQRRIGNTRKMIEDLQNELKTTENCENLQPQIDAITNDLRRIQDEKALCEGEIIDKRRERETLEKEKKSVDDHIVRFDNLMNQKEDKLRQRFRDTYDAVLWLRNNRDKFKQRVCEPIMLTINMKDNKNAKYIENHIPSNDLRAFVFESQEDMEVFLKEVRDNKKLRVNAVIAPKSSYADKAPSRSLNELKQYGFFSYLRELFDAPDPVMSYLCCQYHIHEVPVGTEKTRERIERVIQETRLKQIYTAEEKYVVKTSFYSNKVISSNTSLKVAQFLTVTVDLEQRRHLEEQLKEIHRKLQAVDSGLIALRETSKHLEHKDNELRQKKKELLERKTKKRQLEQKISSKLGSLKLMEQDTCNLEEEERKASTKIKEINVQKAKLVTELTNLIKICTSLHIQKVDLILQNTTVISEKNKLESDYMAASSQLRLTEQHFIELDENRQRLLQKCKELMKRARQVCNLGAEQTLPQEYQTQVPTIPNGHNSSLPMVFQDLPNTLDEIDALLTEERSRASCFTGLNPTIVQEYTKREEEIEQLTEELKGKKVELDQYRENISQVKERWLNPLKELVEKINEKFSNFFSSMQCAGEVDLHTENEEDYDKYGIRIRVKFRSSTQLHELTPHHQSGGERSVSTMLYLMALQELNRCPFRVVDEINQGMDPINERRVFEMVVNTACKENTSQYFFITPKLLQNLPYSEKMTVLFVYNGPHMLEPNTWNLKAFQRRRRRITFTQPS
Sequence of UniProt Q9H5Q4 (Q9H5Q4 whole entry, looked up): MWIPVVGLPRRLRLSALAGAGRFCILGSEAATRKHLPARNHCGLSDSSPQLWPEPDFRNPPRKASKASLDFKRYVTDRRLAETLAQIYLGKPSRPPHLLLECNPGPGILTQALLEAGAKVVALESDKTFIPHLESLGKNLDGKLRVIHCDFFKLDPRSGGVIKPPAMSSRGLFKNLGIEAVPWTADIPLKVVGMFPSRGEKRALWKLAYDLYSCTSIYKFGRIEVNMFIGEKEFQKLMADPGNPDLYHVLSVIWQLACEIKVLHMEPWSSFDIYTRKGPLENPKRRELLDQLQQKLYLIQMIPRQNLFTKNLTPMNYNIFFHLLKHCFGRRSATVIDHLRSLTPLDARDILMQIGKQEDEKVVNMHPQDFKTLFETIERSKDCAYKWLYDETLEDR
Sequence of UniProt Q9UP52 (Q9UP52 whole entry, looked up): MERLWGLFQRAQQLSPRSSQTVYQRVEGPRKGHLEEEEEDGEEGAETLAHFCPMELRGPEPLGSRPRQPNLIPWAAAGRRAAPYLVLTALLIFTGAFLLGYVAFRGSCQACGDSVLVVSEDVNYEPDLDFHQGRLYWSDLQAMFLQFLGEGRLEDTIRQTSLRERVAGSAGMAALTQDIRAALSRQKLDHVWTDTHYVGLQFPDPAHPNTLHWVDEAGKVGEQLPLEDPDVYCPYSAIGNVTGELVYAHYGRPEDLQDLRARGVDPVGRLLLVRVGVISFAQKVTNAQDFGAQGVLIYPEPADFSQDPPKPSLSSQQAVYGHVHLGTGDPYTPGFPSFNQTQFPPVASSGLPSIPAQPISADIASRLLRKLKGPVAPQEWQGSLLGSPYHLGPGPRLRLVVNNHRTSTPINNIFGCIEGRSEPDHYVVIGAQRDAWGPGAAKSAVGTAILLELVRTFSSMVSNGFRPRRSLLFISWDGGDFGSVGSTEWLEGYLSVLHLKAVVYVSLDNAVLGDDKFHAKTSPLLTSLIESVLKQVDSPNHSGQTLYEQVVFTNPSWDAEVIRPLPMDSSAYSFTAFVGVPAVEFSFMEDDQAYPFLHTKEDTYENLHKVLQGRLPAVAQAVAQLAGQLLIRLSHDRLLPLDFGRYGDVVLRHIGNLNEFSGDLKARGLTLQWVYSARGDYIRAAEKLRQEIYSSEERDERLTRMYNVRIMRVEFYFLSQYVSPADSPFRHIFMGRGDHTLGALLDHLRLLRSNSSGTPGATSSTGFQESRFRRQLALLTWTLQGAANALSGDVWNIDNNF

| Target | log2 fold change (bafetinib) | log2 fold change [1] | log2 fold change (nilotinib) | log2 fold change [2] | log2 fold change (dasatinib) | log2 fold change [3] | log2 fold change [4] | log2 fold change [5] | log2 fold change (tipifarnib) | log2 fold change (mubritinib) |
| --- | --- | --- | --- | --- | --- | --- | --- | --- | --- | --- |
| TFB2M (UniProt Q9H5Q4) | -0.046 | 0.008 | -0.043 | -0.024 | -0.099 | 0.009 | 0.012 | -0.004 | -0.132 | -0.039 |
| SLC25A42 (UniProt Q86VD7) | -0.081 | -0.069 | 0.009 | -0.024 | -0.025 | 0.048 | -0.022 | -0.049 | 0.017 | 0.051 |
| SUN2 (UniProt Q9UH99) | -0.04 | 0.016 | -0.007 | -0.036 | 0.004 | -0.071 | -0.052 | -0.008 | 0.013 | -0.064 |
| SNX6 (UniProt Q9UNH7) | -0.132 | 0.138 | -0.214 | 0.012 | -0.176 | -0.47 (active) | 0.094 | 0.019 | -0.045 | 0.058 |
| TLK2 isoform 2 (UniProt Q86UE8) | -0.051 | -0.042 | 0.006 | -0.407 (active) | -0.01 | 0.007 | 0.046 | -0.033 | 0.01 | -0.001 |
| TLK1 (UniProt Q9UKI8) | -0.071 | 0 | -0.073 | -0.399 (active) | -0.028 | 0.007 | 0.06 | 0.026 | 0.01 | 0.011 |
| SMC5 (UniProt Q8IY18) | 0.02 | -0.029 | 0 | -0.095 | 0.05 | 0.082 | 0.006 | -0.102 | 0.032 | -0.004 |
| TFR2 (UniProt Q9UP52) | -0.226 (active) | -0.012 | 0.012 | -0.074 | 0.006 | -0.026 | -0.019 | 0.054 | 0.025 | 0.041 |
